Results filed as inconclusive are left out. The source made the active and inactive calls. Unless noted, calls follow the shape of the dose curve; as a rule, active = well fitted curve in the direction sought with a large enough effect; inconclusive = small, poorly fitted or top-dose-only effect, or another doubt; inactive = no such curve, though single readings can be large; an effect the other way counts as inactive or inconclusive.
Key:
[1] = molecular target: Cytochrome P450 3A4 (Homo sapiens) (UniProt P08684); assay: qHTS Assay for Inhibitors and Substrates of Cytochrome P450 3A4 (AID 884); also: potency is read from the fitted curve at half-maximal effect; nearly all actives have a fitted effect of over 50% in size
Cytochrome P450 3A4 (Homo sapiens), sequence (P08684 whole entry, looked up): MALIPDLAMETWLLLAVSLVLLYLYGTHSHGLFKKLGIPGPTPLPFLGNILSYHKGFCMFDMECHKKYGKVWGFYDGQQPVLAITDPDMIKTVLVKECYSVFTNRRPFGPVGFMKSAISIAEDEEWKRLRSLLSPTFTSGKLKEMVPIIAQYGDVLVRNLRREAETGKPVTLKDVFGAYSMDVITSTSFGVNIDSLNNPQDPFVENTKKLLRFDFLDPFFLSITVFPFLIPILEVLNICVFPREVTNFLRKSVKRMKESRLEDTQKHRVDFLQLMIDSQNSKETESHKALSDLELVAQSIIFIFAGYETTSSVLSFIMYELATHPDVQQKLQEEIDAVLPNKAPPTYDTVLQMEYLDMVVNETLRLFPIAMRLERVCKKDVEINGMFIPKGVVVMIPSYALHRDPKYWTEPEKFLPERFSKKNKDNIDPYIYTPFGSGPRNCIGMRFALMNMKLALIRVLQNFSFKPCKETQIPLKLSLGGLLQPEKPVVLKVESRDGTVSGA
Method in brief: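 Luminescent readout of luciferin produced by CYP3A4 (20 nM) dealkylation of Luciferin-PPXE, 25 uM (its KM). NADPH-driven reaction ran 60 min at RT after 10 min compound preincubation; data scaled to 57 uM ketoconazole as 100% inhibition.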

[2] = molecular target: Cytochrome P450 3A4 (Homo sapiens) (UniProt P08684); assay: qHTS Assay for Activators of Cytochrome P450 3A4 (AID 885); also: nearly all actives have a fitted effect of over 65% in size
Method in brief: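 Using 20nM recombinant human CYP3A4 in potassium phosphate (200mM), substrate Luciferin-PPXE at 25uM, luminescent luciferin detection followed a 60-min RT NADPH reaction; data scaled to 57 uM ketoconazole.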

[3] = molecular target: Calcium and integrin-binding protein 1 (Homo sapiens) (UniProt Q99828); assay: Primary qHTS for Identification of Calcium Integrin Binding Protein 1 (CIB1) Competitor (AID 1508620);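 also: GST tagged CIB1 binding a fluorescein labelled alphaIIb integrin peptide tracer; top concentration of the series differs between compounds; % is scaled to controls: 0 for no effect and ±100 for the full control effect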
Calcium and integrin-binding protein 1 (Homo sapiens), sequence (Q99828 whole entry, looked up): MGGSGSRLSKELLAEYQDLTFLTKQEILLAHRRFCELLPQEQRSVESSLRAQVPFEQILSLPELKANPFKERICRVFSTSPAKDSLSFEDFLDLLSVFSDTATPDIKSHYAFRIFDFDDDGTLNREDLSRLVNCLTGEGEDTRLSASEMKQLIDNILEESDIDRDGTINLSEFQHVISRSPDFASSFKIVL
Method in brief: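 Fluorescence polarization competition: GST-tagged CIB1 (1 uM final) preincubated with compound 15 min at room temperature, then FITC-labelled alphaIIb peptide (100 nM final) added. After 15 min at room temperature, polarization read at Ex 480/Em 540.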

[4] = Counterscreen qHTS for small molecule stabilizers of the endoplasmic reticulum resident proteome: GLuc-NoTag assay (AID 1508627); also: potency is read from the fitted curve at half-maximal effect;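 as to activity change, negative = inhibition: 0% = thapsigargin alone and -100% = DMSO vehicle control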
Method in brief: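 Counterscreen line: SH-SY5Y-GLuc-NoTag. Seed, 5 h; compound, 19 h; thapsigargin 100 nM, 4 h; 37C/5% CO2. Readout: secreted GLuc luminescence, coelenterazine 0.07x final, no lysis.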

[5] = molecular target: Lysosomal acid glucosylceramidase (Homo sapiens) (UniProt P04062); assay: Glucocerebrosidase-p2 (AID 348; in the data active = potency below about 10 µM; also: potency is read from the fitted curve at half-maximal effect); conditions: purified GBA, blue fluorogenic substrate, 40 min
Lysosomal acid glucosylceramidase (Homo sapiens), sequence (P04062 whole entry, looked up): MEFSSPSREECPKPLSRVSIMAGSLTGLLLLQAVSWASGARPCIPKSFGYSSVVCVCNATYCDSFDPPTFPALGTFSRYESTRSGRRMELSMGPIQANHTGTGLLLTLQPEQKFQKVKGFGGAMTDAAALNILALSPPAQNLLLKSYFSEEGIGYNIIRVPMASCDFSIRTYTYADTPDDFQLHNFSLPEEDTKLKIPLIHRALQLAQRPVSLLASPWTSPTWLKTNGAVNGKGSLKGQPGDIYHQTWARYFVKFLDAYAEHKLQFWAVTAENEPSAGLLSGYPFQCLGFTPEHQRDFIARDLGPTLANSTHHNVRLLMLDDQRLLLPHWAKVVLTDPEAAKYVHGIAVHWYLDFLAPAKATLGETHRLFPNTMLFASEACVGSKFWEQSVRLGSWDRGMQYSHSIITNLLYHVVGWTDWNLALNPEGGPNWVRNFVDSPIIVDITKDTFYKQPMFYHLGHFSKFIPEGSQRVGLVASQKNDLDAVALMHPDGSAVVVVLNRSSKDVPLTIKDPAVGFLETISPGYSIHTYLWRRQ
Method in brief: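 Normal human glucocerebrosidase (0.2 nM) with blue fluorogenic substrate (80 uM final) in citrate/phosphate pH 5.9 with 10mM sodium taurocholate, 0.01% tween-20; 40 min RT, NaOH/glycine stop; fluorescence Ex 365/Em 440; AC50 from a titration from 0.6 nM upwards.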

[6] = AP1 Signaling Pathway (AID 357; active = well fitted curve in either direction with a large enough effect, not every such curve was filed as active;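 also: ME-180 reporter cells stimulated with EGF at its EC50 level; % is scaled to controls: 0 for no effect and ±100 for the full control effect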); conditions: ME-180 AP-1-bla reporter, EGF-induced, beta-lactamase ratio, 5 h; at 7.69 µM (top of the series) unless noted
Method in brief: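 Read-out was the 460nm/530nm emission ratio (excitation 405nm) after CCF4 loading for 2.5 hours at room temperature. Cells carried an AP-1-driven beta-lactamase reporter, were stimulated with EC50 EGF plus compound for 5 hours, and AC50 values came from titrations.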

[7] = molecular target: Cytochrome P450 1A2 (Homo sapiens) (UniProt P05177); assay: p450-cyp1a2 (AID 410; calls by dose curve; also: potency is read from the fitted curve at half-maximal effect)
Cytochrome P450 1A2 (Homo sapiens), sequence (P05177 whole entry, looked up): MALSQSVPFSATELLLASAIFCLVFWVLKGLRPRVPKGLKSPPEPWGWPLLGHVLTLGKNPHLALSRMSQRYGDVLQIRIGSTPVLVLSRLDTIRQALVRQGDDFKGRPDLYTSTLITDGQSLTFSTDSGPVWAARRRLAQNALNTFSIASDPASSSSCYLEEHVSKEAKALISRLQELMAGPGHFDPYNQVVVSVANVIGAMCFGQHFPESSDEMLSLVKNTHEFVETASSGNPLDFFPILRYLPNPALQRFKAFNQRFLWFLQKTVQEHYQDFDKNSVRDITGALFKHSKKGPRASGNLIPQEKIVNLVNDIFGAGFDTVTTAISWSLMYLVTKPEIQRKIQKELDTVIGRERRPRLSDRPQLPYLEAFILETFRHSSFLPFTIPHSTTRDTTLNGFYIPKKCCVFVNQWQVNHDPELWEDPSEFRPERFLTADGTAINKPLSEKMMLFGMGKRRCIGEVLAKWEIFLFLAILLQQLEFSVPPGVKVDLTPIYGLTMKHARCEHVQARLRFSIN
Method in brief: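 Luminescent demethylation readout: Luciferin-ME (100uM, equal to Km) turned over by 20nM CYP1A2 for 60 min at room temperature after NADPH regeneration addition, following 10 min compound preincubation. Normalization used 57 uM furafylline as full inhibition.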

[8] = NFAT Signaling Pathway (AID 444; active = well fitted curve in either direction with a large enough effect, not every such curve was filed as active;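 also: carbachol stimulus at about its EC50 of 1 µM final; % is scaled to controls: 0 for no effect and ±100 for the full control effect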); conditions: Jurkat NFAT-bla M1, carbachol, beta-lactamase ratio, 5 h; at 7.69 µM (top of the series) unless noted
Method in brief: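 Jurkat cells with NFAT-driven β-lactamase reporter and co-expressed M1 receptor, stimulated with carbachol (final 1 uM, ~EC50), compound titration, 5 h at 37 °C. CCF4 loaded 1 h at RT; 460/530 nm ratio gave %activity and AC50.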

[9] = Stat Signaling Pathway (AID 446; active = well fitted curve in either direction with a large enough effect, not every such curve was filed as active;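 also: ME-180 cervical cancer cells given 40 pM IL-6 alongside compound; SIE-controlled beta-lactamase reporter measured as 460/530 nm FRET emission ratio; % is scaled to controls: 0 for no effect and ±100 for the full control effect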); conditions: ME-180 (cervical carcinoma) SIE beta-lactamase reporter, IL-6 stimulated, 5 h; at 7.69 µM (top of the series) unless noted
Method in brief: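 Overnight-plated ME-180 cells bearing a STAT Inducible Element beta-lactamase reporter; 5 h co-exposure to compound and 40 pM IL-6; values normalized to 300 pM IL-6 and 125 nM JAK inhibitor controls.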

[10] = molecular target: Glucocorticoid receptor (Homo sapiens) (UniProt P04150); assay: GR-GFP Redistribution (AID 450;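 active = compounds whose dose series gives a full or clear partial fitted curve of increased nuclear translocation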; also: potency is read from the fitted curve at half-maximal effect); conditions: U2OS GR-GFP nuclear translocation, laser cytometry, 2 h
Glucocorticoid receptor (Homo sapiens), sequence (P04150 whole entry, looked up, the tested form may be a part): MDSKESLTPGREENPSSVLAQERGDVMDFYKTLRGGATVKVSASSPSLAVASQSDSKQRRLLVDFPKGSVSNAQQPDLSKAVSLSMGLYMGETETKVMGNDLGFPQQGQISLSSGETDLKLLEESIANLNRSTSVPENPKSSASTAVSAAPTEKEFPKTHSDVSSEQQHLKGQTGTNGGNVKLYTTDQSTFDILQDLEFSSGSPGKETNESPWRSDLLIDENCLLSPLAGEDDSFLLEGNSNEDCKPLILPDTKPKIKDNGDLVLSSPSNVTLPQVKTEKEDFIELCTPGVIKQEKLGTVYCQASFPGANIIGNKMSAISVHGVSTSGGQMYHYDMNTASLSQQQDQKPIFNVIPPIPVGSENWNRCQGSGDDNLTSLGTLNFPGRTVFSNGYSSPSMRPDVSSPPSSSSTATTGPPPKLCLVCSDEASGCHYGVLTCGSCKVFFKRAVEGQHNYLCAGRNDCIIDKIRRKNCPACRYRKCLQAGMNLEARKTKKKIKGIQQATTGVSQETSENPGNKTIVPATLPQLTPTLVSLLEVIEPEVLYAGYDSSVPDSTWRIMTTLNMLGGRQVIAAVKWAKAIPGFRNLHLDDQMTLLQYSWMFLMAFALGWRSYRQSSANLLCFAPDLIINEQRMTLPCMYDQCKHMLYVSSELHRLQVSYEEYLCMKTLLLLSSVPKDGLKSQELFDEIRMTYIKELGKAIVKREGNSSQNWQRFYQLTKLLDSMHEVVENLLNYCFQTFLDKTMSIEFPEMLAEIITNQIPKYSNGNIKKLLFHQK

[11] = molecular target: Glucocorticoid receptor (Homo sapiens) (UniProt P04150); assay: GR-EFC Redistribution (AID 451; calls by dose curve; also: potency is read from the fitted curve at half-maximal effect); conditions: CHO-K1 GR-EFC translocation, beta-gal luminescence, 2 h
Method in brief: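 CHO-K1 cells expressing nuclear EA and GR-ED fragments of b-gal; compounds titrated up to 46 uM final, 2 h at 37 C. GR nuclear translocation read as complemented b-gal luminescence after 1 h RT detection.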

[12] = molecular target: Mitogen-activated protein kinase 10 (Mus musculus) (UniProt Q61831); assay: JNK3 AlphaScreen Assay (AID 530; active = well fitted curve in either direction with a large enough effect, not every such curve was filed as active)
Method in brief: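 Activity was read by AlphaScreen after JNK3-containing HepG2 lysate (cytokine pre-activated) phosphorylated biotinylated GST-cJun with 10 uM ATP at room temperature. Phospho-Ser73 cJun antibody with Protein-A acceptor beads provided detection.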

[13] = molecular target: 3',5'-cyclic-AMP phosphodiesterase 4B (Homo sapiens) (UniProt Q07343); assay: qHTS Assay for Inhibitors of PDE-IV (AID 607; active = well fitted activation curve with a large enough effect in the main read-out, with a control signal flat, not every such curve was filed as active; also: % of control where 0% means no effect)
3',5'-cyclic-AMP phosphodiesterase 4B (Homo sapiens), sequence (Q07343 whole entry, looked up): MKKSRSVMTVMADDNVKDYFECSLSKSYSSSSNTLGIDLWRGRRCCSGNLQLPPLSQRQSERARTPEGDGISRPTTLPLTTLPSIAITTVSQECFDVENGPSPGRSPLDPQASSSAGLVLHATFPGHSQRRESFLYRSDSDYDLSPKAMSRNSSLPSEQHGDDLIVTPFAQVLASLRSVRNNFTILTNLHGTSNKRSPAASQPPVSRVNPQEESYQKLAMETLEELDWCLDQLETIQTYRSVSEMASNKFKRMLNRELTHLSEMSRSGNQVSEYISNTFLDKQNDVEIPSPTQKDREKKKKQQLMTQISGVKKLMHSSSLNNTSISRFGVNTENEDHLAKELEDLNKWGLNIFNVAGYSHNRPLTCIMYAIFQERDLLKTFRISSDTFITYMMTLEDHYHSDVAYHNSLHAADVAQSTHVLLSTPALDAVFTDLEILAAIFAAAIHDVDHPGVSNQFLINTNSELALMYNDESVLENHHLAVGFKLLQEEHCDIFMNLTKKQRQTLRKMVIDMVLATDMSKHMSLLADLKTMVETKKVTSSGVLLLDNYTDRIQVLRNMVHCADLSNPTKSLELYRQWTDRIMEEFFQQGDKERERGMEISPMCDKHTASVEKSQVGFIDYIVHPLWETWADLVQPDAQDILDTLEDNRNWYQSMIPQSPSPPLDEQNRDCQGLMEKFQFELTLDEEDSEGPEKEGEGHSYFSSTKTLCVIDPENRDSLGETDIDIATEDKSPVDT
Method in brief: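 Live HEK293 cells with a modified cyclic nucleotide-gated (CNG) channel report intracellular cAMP via membrane-potential dye fluorescence (ex 535/em 590 nm). Endogenous PDE-IV was targeted. Compounds were tested at up to 22.9 uM final; RO 20-1724 100 uM served as control.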

[14] = molecular target: Cytochrome P450 2C9 (Homo sapiens) (UniProt P11712); assay: qHTS Assay for Inhibitors and Substrates of Cytochrome P450 2C9 (AID 883); also: % is scaled to controls: 0 for no effect and ±100 for the full control effect; nearly all actives have a fitted effect of over 60% in size
Cytochrome P450 2C9 (Homo sapiens), sequence (P11712 whole entry, looked up): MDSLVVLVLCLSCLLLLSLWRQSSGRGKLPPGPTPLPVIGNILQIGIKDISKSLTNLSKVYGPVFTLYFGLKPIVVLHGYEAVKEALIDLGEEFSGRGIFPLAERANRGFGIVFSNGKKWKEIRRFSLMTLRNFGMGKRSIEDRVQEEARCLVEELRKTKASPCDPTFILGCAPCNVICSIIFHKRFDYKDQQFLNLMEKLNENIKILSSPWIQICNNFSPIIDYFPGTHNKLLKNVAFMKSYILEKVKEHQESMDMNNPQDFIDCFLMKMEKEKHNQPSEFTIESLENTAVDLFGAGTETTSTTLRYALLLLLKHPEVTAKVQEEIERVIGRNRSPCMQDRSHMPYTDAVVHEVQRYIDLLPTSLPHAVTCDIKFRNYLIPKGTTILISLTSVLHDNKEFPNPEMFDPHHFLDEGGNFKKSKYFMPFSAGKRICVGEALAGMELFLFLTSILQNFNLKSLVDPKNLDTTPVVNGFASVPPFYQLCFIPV
Method in brief: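 10nM CYP2C9 + 100uM Luciferin-H (=KM), 25mM KPO4; cpd 10 min 37C; NADPH regen, 60 min 37C; stop/detect with P450 Glo-Buffer 20 min; luminescence. Norm. to 57uM sulphaphenazole as full inhibition.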

[15] = qHTS Assay for Lipid Storage Modulators (AID 1519; calls by dose curve); conditions: Drosophila S3 cells, BODIPY lipid droplet/cell ratio, laser cytometry, cells loaded with oleic acid; for activity change, negative = inhibition: at 57.5 µM (top of the series)
Method in brief: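 Cells seeded at 5,000 per well were treated with compounds over a concentration series and loaded with oleic acid (400 uM, as added). Lipid droplet fluorescence (488 nm excitation, 500-530 nm channel) was read by laser-scanning cytometry and normalized to 20 uM Triacsin C.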

[16] = molecular target: Dual specificity protein kinase CLK4 (Homo sapiens) (UniProt Q9HAZ1); assay: qHTS Assay for Inhibitors of CDC-like Kinase 4 (Kinase-Glo Assay) (AID 1770); also: % is scaled to controls: 0 for no effect and ±100 for the full control effect; nearly all actives have a fitted effect of over 65% in size
Dual specificity protein kinase CLK4 (Homo sapiens), sequence (Q9HAZ1 whole entry, looked up): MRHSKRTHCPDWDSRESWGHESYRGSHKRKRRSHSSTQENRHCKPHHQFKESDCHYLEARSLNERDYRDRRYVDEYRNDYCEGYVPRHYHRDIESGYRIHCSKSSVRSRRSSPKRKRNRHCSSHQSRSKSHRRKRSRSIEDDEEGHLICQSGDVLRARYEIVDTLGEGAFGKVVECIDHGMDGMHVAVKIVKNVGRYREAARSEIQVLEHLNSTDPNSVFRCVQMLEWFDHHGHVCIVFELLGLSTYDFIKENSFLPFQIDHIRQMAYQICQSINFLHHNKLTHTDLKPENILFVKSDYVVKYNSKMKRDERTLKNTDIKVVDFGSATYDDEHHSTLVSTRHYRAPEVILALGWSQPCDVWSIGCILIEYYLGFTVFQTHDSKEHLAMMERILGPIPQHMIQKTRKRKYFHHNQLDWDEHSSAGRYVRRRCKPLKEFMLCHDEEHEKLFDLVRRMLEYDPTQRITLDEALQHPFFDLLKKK
Method in brief: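 Readout: Kinase-Glo luminescence from ATP left after a 4.5 h room-temperature reaction of 25 nM Clk4 with 100 uM RS peptide and 1 uM ATP (final). Buffer: 25 mM Tris pH 7.5, 10 mM MgCl2.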

[17] = molecular target: Dual specificity protein kinase CLK4 (Homo sapiens) (UniProt Q9HAZ1); assay: qHTS Assay for Inhibitors of CDC-like Kinase 4 (ADP-Glo Assay) (AID 1771); also: % is scaled to controls: 0 for no effect and ±100 for the full control effect; nearly all actives have a fitted effect of over 70% in size
Method in brief: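 ADP production was read by ADP-Glo luminescence after residual ATP depletion, following 1 h room-temperature reaction of 25 nM Clk4, 1 uM ATP and 100 uM RS peptide with MgCl2, EGTA, DTT and Triton X-100.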

[18] = molecular target: Dual specificity protein kinase CLK4 (Homo sapiens) (UniProt Q9HAZ1); assay: qHTS Assay for Inhibitors of CDC-like Kinase 4 (ADP-FP Assay) (AID 1795);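 also: recombinant human CLK4 phosphorylating RS repeat peptide at 1 µM ATP; % is scaled to controls: 0 for no effect and ±100 for the full control effect; nearly all actives have a fitted effect of over 60% in size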
Method in brief: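 FP readout: Orange Transcreener ADP2 tracer (4 nM) plus ADP antibody, read after 30 min at room temperature. Kinase step: 6.25 nM Clk4, 100 uM RS peptide, 1 uM ATP, pH 7.5, 1 h.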

[19] = molecular target: Ubiquitin carboxyl-terminal hydrolase 1 (Homo sapiens) (UniProt O94782); assay: Inhibitors of USP1/UAF1: Pilot qHTS (AID 504865);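 also: rhodamine fluorescence freed from ubiquitin-rhodamine substrate followed over time; top concentration of the series differs between compounds; % is scaled to controls: 0 for no effect and ±100 for the full control effect; nearly all actives have a fitted effect of over 35% in size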
Ubiquitin carboxyl-terminal hydrolase 1 (Homo sapiens), sequence (O94782 whole entry, looked up): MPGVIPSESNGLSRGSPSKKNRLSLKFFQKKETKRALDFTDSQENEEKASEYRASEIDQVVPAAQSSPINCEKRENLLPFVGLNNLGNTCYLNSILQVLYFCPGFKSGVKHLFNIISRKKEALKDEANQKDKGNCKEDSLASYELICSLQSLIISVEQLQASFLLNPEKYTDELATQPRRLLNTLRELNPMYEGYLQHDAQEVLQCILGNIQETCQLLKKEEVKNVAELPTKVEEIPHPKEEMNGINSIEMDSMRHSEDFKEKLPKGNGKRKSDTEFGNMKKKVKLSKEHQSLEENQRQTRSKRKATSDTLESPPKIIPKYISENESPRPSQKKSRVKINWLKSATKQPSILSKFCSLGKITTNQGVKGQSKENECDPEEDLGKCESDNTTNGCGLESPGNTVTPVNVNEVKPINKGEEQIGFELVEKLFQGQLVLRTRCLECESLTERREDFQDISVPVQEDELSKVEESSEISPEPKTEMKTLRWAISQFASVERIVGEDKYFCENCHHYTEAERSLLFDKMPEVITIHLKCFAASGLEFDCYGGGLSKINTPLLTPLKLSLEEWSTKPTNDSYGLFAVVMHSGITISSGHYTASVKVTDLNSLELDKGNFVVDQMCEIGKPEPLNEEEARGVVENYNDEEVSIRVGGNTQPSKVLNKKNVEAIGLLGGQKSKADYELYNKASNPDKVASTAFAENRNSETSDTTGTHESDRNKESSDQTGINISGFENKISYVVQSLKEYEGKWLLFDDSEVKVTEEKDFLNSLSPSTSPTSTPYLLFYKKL
Method in brief: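 1nM USP1/UAF1 + cpd, 15 min RT; start w/ Ub-Rho 150nM final; kinetic FL 480/540 nm, 6 reads q60 s. Buffer 50mM HEPES pH 7.8, 0.5mM EDTA, 1mM TCEP, 0.01% Tween-20, 0.1 mg/ml BSA.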

[20] = Confirmatory qHTS for small molecule stabilizers of the endoplasmic reticulum resident proteome: Secreted ER Calcium Modulated Protein (SERCaMP) assay (AID 1508628); also: nearly all actives have a fitted effect of over 40% in size; also: potency is read from the fitted curve at half-maximal effect
Method in brief: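 Reporter secretion upon ER calcium depletion (100 nM thapsigargin, 4 h, 37C) is measured as medium luminescence with coelenterazine, after 16 h compound pretreatment of SH-SY5Y-GLuc-SERCaMP cells; primary at three concentrations up to 38.3 uM, follow-up at 11 (up to 76.6 uM).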

[21] = Cell Viability qHTS for small molecule stabilizers of the endoplasmic reticulum resident proteome (AID 1508629); conditions: cell viability counter-screen, 100 nM thapsigargin for final 4 h
[22] = measured here: cell count channel max response
[23] = measured here: lipid channel max response

Cc1nc(NCc2ccccc2)c2nc(-c3ccccc3)n(CCN3CCOCC3)c2n1
inactive: Potency [2] | Potency [3]
active: Potency [1] 0.631 µM

COc1cc2c(cc1OC)[C@H](C)N(CC1C(=O)O[C@@H]3C[C@@]4(C)CCC[C@H](C)[C@@]45OC5[C@H]13)CC2 (stereo not given in full)
active: Potency [4] 35.5 µM

FC(F)(F)c1ccccc1-c1nccc(N2CCNCC2)n1
active: Potency [7] 10 µM | Potency [20] 15.8 µM
inactive: Potency [5] > 11.4 µM | activity change, negative = inhibition [6] -4.79% | activity change, negative = inhibition [8] -3.28% | activity, negative = inhibition [9] 9.61% | Potency [10] > 46 µM | Potency [11] > 46 µM | outcome [12] | Potency [13] | activity change, negative = inhibition [14] 37.4% [at 2.29 µM] | activity change, negative = inhibition [15] 4.7% | Potency [16] | Potency [17] | Potency [18] | Potency [19] | Potency [4]
10.7%: max response [15, 22]
12.2%: max response [15, 23]

O=c1c(-c2cccs2)nc2cnc(N3CCNCC3)nc2n1-c1ccccc1
inactive: Potency [5] > 11.4 µM | Potency [10] > 9.22 µM | Potency [11] > 46 µM | outcome [12] | Potency [13] | Potency [2] | Potency [4] | Potency [20] | max response [21] 6.37%
active: Potency [7] 2.51 µM

Cc1nc2cnc(N3CCN(C)CC3)nc2n(Cc2cccs2)c1=O
inactive: Potency [5] > 11.4 µM | activity change, negative = inhibition [6] 6.23% | activity change, negative = inhibition [8] -2.27% | activity, negative = inhibition [9] -2.61% | Potency [10] > 9.22 µM | Potency [11] > 46 µM | outcome [12] | Potency [13] | Potency [2] | activity change, negative = inhibition [15] 5.56% | Potency [4] | max response [21] -5.25%
active: Potency [7] 12.6 µM | Potency [20] 39.8 µM
14%: max response [15, 22]
22.2%: max response [15, 23]

Fc1ccc(Nc2ccnc(-c3ccccc3C(F)(F)F)n2)cc1
inactive: Potency [5] > 11.4 µM | activity change, negative = inhibition [6] -7.91% | activity change, negative = inhibition [8] -6.61% | activity, negative = inhibition [9] 3.25% | Potency [10] > 46 µM | Potency [11] > 46 µM | outcome [12] | Potency [13] | Potency [2] | Potency [16] | Potency [17] | Potency [18] | Potency [4] | max response [21] -1.83%
active: Potency [7] 2 µM | Potency [20] 50.1 µM
